Screens deposited in PubChem BioAssay by National Center for Advancing Translational Sciences (NCATS).
Shiga toxin inh: inhibitors of Shiga toxin in Vero cells. Vero cells, Shiga toxin protein synthesis inhibition reporter. 9.2% of 290,000 active. inhibition, % at 38.7 µM; in the data active = inhibition mostly above about 28%, no sharp cut-off; inactive = mostly below about 43%; note: 0% is about no effect
CHX counter: counter-screen hit for Shiga toxin inhibitors, cycloheximide; AID 2314; max response, %; 12% of 300,000 active; cell reporter, cycloheximide protein synthesis inhibition counterscreen; in the data active = max response mostly above about 13%, no sharp cut-off; inactive = mostly below about 14%; note: read at 38.3 µM for the half of the compounds with a filed dose; 0% is about no effect
Pf growth 96h: inhibits malaria parasite growth, 96 h; P. falciparum luciferase reporter growth, 96 h; Potency, µM (highest dose often 28.7 µM), for the others: top-dose activity change, negative = inhibition, actives largely listed as inhibitors; 6.9% of 320,000 active; AID 504834; note: potency is the fitted concentration of half-maximal effect; % is set by controls: 0 for no effect and ±100 for the full control effect
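Two-generation exposure (96 h) targets delayed-death phenotype. Reporter parasites carrying integrated firefly luciferase, in red cells at 2% hematocrit and 0.05% parasitemia final, kept at 37 C, 5% CO2; luminescence loss indicates inhibition.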
HCMV antiviral: human cytomegalovirus inhibition. HFF cells, HCMV-luciferase reporter, 72 h; stronger effect = lower value. activity change, negative = inhibition, % at 57.5 µM. 4.5% of 410,000 active. AID 1259415; in the data active = activity change below about -60%; inconclusive = no clear call, values can overlap the other calls; inactive = above about -39%; note: % is set by controls: 0 for no effect and ±100 for the full control effect
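Human foreskin fibroblasts infected with luciferase-reporter HCMV at MOI 1 PFU/cell, compounds at two doses. Luciferase measured 72 h post infection; normalized to buffer-only basal and Salinomycin (10uM) controls.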
Pf growth 48h: P. falciparum growth inhibition at 48 hours (one generation) | P. falciparum luciferase growth in erythrocytes, 48 h | Potency, µM (doses to about 28.7 µM), for the others: at the highest dose activity change, negative = inhibition, hits mostly inhibitors | 5.9% of 310,000 active | AID 504832; note: potency is the fitted concentration of half-maximal effect; % is set by controls: 0 for no effect and ±100 for the full control effect
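A one-generation exposure of luciferase-tagged malaria parasites in RPMI 1640/Albumax erythrocyte culture, 37 C and 5% CO2. Inhibition is inferred from decreased luminescence after adding detection reagent.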
HCV inh: blocks hepatitis C virus; Huh7.5.1 HCVcc-Cre infection, luciferase reporter, 44 h; Potency, µM (highest dose often 41.8 µM), for inactives: at the top dose activity change, negative = inhibition, usual class: inhibitors; 3.4% of 340,000 active; AID 651820; note: potency is the fitted concentration of half-maximal effect; % is set by controls: 0 for no effect and ±100 for the full control effect
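Whole-lifecycle infectious HCVcc-Cre system; cells 1,000/well, compound then virus (~0.5 moi) added 4 h after plating, 44 h culture. Luciferase read 15 sec following 15 min substrate incubation, room temp.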
* marks the source's active call; other numbers are inactive results; ? = inconclusive; nt = not tested or not shown; [ ] = dose if it differs, or a comment. Shown are actives, neighbours in structure and some others; about 21% of the full set was active somewhere. Unless noted, calls come from the whole dose curve; as a rule, active = well fitted inhibition curve with a large enough effect; inconclusive = small, poorly fitted or top-dose-only effect, or another doubt; inactive = no such curve, though single readings can be large or run the other way.

SMILES	Shiga toxin inh	CHX counter	Pf growth 96h	HCMV antiviral	Pf growth 48h	HCV inh
CC(NC(=O)C12CC3CC(CC(O)(C3)C1)C2)c1ccc(Cl)cc1Cl (stereo not drawn)	-2	-5	-6%	-2	-6%	-7%
OCCN(CCO)c1nc(N2CCCCC2)c2nc(N(CCO)CCO)nc(N3CCCCC3)c2n1	-9	-4	3.3µM*	17	2.1µM*	nt
O=C(CCNC(=O)c1ccc(Cl)cc1)NNC(=O)c1ccc(F)cc1	nt	nt	0%	-39	-19%	?
CSc1ccc(-c2nnn(Cc3ccc(C)cc3)n2)cc1	24	21*	-20%	55	nt	-23%
Cc1sc2ncnc(NCc3cccs3)c2c1C	-9	-1	3%	-92*	1%	10µM*
Cc1nc(S/C(=C/c2ccc(-c3cc(Cl)ccc3C)o2)C(=O)O)n[nH]1	103*	29*	42%	-35	37%	-5%
C=CCOc1ccc(CC2C(=O)N(C)C(=O)N(C)C2=O)cc1	-5	-2	1%	0	3.7µM*	16%
CCC[C@H]1[C@@H](NS(=O)(=O)c2ccccc2)CC[C@@]23CCCN2C(=O)CCC[C@@H]13	nt	nt	nt	-10	nt	nt
Cc1ccc(NC(=O)N2CC3CCCN3c3ccccc32)cc1Cl (stereo not drawn)	nt	nt	nt	22	nt	nt
Cc1ccc(C(=O)Cc2nc3ccccc3[nH]2)cc1	65*	36*	?	1	0.37µM*	-12%
COc1cc(/C=N\Nc2nc3ccccc3[nH]2)cc(OC)c1OC	76	34*	?	50	0.17µM*	?
O=C(NCC(c1ccco1)N1CCc2ccccc2C1)C(=O)Nc1ccccc1 (stereo not drawn)	nt	nt	?	-4	?	-5%
CN1CCN(/N=C/c2nc(-c3cccc([N+](=O)[O-])c3)n3ccccc23)CC1	13	11	55%	-25	17%	16%
O=C(CCl)NC(Cc1c[nH]c2ccc(OCc3ccccc3)cc12)C(=O)O (stereo not drawn)	-2	-2	?	-18	-2%	13%
COc1ccc(S(=O)(=O)N(C)CC(=O)Nc2ccc3c(c2)OCO3)cc1	10	15	nt	21	-5%	?
O=C(CSc1nnc2[nH]c(=O)cc(-c3ccccc3)n12)Nc1cc(C(F)(F)F)ccc1Cl	nt	nt	nt	61	nt	nt
Cc1ccc2c(c1)c(=O)c(C(=O)c1ccccc1)cn2Cc1ccccc1F	nt	nt	nt	-23	nt	nt
Cc1cc(NC(=O)c2cc(-c3cccc(Cl)c3)on2)nn1Cc1ccc(Cl)cc1	nt	nt	nt	-80*	nt	nt
c1ccc(-c2cnnc3ccccc23)cc1	nt	nt	63%	-3	23%	11µM*
CCOC(=O)C1=C(C)N(C)C(C)=C(C(=O)OCC)C1c1ccc(Cl)cc1	8	5	?	-36	?	-11%
O=C(Nc1ccc(F)cc1)C1CCC(CNc2c(N3CCCCC3)c(=O)c2=O)CC1 (stereo not drawn)	-8	-1	?	?	12µM*	-7%
Cc1ccc([N+](=O)[O-])cc1S(=O)(=O)NCC1COc2ccccc2O1 (stereo not drawn)	-9	9	?	-68*	3%	?
CCNc1nc(NCC)nc(Oc2ccc(OCC)nn2)n1	18	-2	24%	110	-1%	4%
O=C(/C=C/c1ccco1)Nc1ccccc1N1CCCCC1	92*	24*	33%[1.15 µM]	?	?	?
COc1ccccc1NS(=O)(=O)c1cc(NC(=O)Nc2ccc(Cl)cc2Cl)ccc1N1CCCCC1	-6	1	?	-62*	?	?
Cc1cccc(N2CCN(C(=O)Cn3c(C)c4cnn(-c5ccccc5)c(=O)c4c3C)CC2)c1C	nt	nt	nt	-81*	nt	nt
